Experimental data as given in PubChem BioAssay.
The source made the active and inactive calls.

Key:
[1] = small molecules captured by biotinylated probe aFSTL3 – biochemical, small-molecule microarray, fluorescence 635/667, stem cell growth factor project, primary screen (AID 1064); conditions: higher = more signal;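 also: measures binding of the biotinylated anti-FSTL3 antibody to printed compounds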
[2] = binders from COS7 lysate, DM2A8 probe, primary screen, torsin A project, cell lysate, small-molecule microarray, fluorescence 635/667 (AID 1065); conditions: higher = more signal, COS7 lysate expressing mutant human TOR1A
[3] = small molecules captured by biotinylated probe aFGF2 – biochemical, small-molecule microarray, fluorescence 635/667, stem cell growth factor project, primary screen (AID 1067); conditions: higher = more signal;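 also: measures binding of biotinylated aFGF2 protein to printed compounds on slides; z-score merges feature fluorescence and signal-to-noise across triplicate slides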
[4] = small molecules captured by biotinylated probe aFGF10 – biochemical, small-molecule microarray, fluorescence 635/667, stem cell growth factor project, primary screen (AID 1071); conditions: higher = more signal;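 also: score merges 667 nm spot intensity and signal to noise from triplicate slides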
[5] = target: Neurogenic locus notch homolog protein 2 (Homo sapiens) (UniProt Q04721); experiment: small molecules binding Notch2 protein – biochemical, small-molecule microarray, 635 nm fluorescence, stem cell growth factors, primary screen (AID 1073); conditions: higher = more signal
[6] = target: Pro-neuregulin-1, membrane-bound isoform (Homo sapiens) (UniProt Q02297); experiment: small molecules binding neuregulin-1 protein – biochemical, small-molecule microarray, fluorescence 635/667, psychiatric disease protein project, primary screen (AID 1075); conditions: NRG1 binding, 635 nm fluorescence, higher = more signal;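 also: score combines 667 nm spot fluorescence with signal to noise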
[7] = system: Neuregulin-1 EGF-like domain; experiment: small molecules binding NRG1 EGF domain – biochemical, small-molecule microarray, 635 nm fluorescence, primary screen (AID 1081); conditions: higher = more signal;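 also: binding of the protein to compounds printed on small-molecule microarray slides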
[8] = FRG1 expression reporter modulators in myotubes – cell-based, C2C12 myotubes, firefly/Renilla luciferase, luminescence, FRG1 inhibition for FSHD, primary screen (AID 1084); conditions: FRG1 promoter luciferase, higher = more signal, called active from +8 up or from −8 down
[9] = small molecules captured by biotinylated probe aFST – biochemical, small-molecule microarray, fluorescence 635/667, stem cell growth factor project, primary screen (AID 1086); conditions: higher = more signal;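 also: score merges 667 nm fluorescence with signal-to-noise of each printed compound spot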
[10] = binders of probe aHhip on microarray, primary screen, stem cell growth factor project, biochemical, small-molecule microarray, fluorescence 635/667 (AID 1087); conditions: higher = more signal;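 also: score merges spot fluorescence at 667nm with spot signal to noise ratio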
[11] = system: PRMT1 (protein arginine N-methyltransferase 1); experiment: small molecules binding arginine methyltransferase PRMT1 – biochemical, small-molecule microarray, 635 nm fluorescence, primary screen (AID 1088); conditions: higher = more signal;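 also: binding of Prmt1 protein to compounds spotted on small-molecule microarray slides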
[12] = growth effects on S. cerevisiae YJM789 – YJM789 clinical isolate, OD600, 24 h, basal, primary screen (AID 1089); conditions: higher = more signal, called active from +8 up or from −8 down;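 also: growth of clinical yeast isolate S. cerevisiae YJM 789 seeded 1000 cells per well; test concentration not given here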
[13] = S. pombe growth modifiers, basal conditions – strain 972, OD600, 24 h, no modulator, primary screen (AID 1090);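 also: basal condition with compound alone and no growth modifier present; test concentration not given here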; conditions: S. pombe 972 growth, higher = more signal, called active from +8 up or from −8 down
[14] = budding yeast growth modifiers under rapamycin – strain BY4716, OD600, 96 h, primary screen (AID 1091); also: test concentration not given here; conditions: S. cerevisiae BY4716 + rapamycin, higher = more signal, called active from +8 up or from −8 down
[15] = target: Torsin-1A-interacting protein 2 (Homo sapiens) (UniProt Q8NFQ8); experiment: small molecules binding lysate-expressed LULL1 – cell lysate, human LULL1 lysate, 635/667 nm fluorescence, primary screen (AID 1092); conditions: small-molecule microarray, hLULL1 lysate binding, 635 nm fluorescence; higher = more signal;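 also: probe is lysate of COS7 cells overexpressing human LULL1; score merges per-feature 667 nm fluorescence with signal-to-noise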
[16] = optical density change of DRC41 E. coli – strain DRC41, OD650, 24 h, E. coli filamentation project, primary screen (AID 1093);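 also: MC1000 strain lacking acrAB efflux and sulA so SOS filamentation is blocked; test concentration not given here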; conditions: E. coli DRC41 growth, higher = more signal, called active from +8 up or from −8 down
[17] = probe aLefty2 binding to arrayed compounds – biochemical, biotinylated probe, 635/667 nm fluorescence, primary screen (AID 1094); conditions: small-molecule microarray, higher = more signal;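 also: score merges spot fluorescence near 667 nm with spot signal-to-noise ratio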
[18] = system: Noggin (protein binding on small-molecule microarray); experiment: small molecules binding Noggin protein – biochemical, 635/667 nm fluorescence, primary screen (AID 1095); conditions: 635 nm fluorescence, higher = more signal;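 also: score merges 667 nm feature fluorescence with signal to noise over triplicate slides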
[19] = target: Neurogenic locus notch homolog protein 3 (Homo sapiens) (UniProt Q9UM47); experiment: small molecules binding NOTCH3 protein – biochemical, 635/667 nm fluorescence, primary screen (AID 1096); conditions: small-molecule microarray, 635 nm fluorescence, higher = more signal
[20] = probe aEGFR binding to arrayed compounds – biochemical, biotinylated probe, 635/667 nm fluorescence, primary screen (AID 1097); conditions: small-molecule microarray, higher = more signal;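 also: probe is a biotinylated anti-EGFR antibody binding compounds printed on slides; score combines fluorescence near 667 nm and signal to noise of each spot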

Sequence of Pro-neuregulin-1, membrane-bound isoform (Homo sapiens) (Q02297 whole entry, looked up, the tested form may be a part, canonical isoform): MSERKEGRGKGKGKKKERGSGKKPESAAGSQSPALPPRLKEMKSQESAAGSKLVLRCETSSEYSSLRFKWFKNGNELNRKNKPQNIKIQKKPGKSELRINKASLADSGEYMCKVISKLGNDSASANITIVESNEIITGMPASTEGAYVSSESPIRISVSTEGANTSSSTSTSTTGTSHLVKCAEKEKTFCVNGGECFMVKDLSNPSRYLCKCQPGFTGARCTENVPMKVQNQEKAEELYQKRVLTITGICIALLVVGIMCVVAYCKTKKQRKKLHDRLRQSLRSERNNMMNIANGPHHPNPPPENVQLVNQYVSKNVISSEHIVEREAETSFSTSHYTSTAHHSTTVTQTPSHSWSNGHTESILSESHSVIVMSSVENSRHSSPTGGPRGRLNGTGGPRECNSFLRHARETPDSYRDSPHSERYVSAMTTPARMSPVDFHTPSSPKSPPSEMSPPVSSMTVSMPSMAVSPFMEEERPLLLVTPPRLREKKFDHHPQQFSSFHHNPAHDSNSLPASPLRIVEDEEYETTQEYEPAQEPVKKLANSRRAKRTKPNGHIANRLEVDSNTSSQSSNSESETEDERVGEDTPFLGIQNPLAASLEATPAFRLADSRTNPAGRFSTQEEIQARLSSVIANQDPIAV
Sequence of Neurogenic locus notch homolog protein 3 (Homo sapiens) (Q9UM47 whole entry, looked up): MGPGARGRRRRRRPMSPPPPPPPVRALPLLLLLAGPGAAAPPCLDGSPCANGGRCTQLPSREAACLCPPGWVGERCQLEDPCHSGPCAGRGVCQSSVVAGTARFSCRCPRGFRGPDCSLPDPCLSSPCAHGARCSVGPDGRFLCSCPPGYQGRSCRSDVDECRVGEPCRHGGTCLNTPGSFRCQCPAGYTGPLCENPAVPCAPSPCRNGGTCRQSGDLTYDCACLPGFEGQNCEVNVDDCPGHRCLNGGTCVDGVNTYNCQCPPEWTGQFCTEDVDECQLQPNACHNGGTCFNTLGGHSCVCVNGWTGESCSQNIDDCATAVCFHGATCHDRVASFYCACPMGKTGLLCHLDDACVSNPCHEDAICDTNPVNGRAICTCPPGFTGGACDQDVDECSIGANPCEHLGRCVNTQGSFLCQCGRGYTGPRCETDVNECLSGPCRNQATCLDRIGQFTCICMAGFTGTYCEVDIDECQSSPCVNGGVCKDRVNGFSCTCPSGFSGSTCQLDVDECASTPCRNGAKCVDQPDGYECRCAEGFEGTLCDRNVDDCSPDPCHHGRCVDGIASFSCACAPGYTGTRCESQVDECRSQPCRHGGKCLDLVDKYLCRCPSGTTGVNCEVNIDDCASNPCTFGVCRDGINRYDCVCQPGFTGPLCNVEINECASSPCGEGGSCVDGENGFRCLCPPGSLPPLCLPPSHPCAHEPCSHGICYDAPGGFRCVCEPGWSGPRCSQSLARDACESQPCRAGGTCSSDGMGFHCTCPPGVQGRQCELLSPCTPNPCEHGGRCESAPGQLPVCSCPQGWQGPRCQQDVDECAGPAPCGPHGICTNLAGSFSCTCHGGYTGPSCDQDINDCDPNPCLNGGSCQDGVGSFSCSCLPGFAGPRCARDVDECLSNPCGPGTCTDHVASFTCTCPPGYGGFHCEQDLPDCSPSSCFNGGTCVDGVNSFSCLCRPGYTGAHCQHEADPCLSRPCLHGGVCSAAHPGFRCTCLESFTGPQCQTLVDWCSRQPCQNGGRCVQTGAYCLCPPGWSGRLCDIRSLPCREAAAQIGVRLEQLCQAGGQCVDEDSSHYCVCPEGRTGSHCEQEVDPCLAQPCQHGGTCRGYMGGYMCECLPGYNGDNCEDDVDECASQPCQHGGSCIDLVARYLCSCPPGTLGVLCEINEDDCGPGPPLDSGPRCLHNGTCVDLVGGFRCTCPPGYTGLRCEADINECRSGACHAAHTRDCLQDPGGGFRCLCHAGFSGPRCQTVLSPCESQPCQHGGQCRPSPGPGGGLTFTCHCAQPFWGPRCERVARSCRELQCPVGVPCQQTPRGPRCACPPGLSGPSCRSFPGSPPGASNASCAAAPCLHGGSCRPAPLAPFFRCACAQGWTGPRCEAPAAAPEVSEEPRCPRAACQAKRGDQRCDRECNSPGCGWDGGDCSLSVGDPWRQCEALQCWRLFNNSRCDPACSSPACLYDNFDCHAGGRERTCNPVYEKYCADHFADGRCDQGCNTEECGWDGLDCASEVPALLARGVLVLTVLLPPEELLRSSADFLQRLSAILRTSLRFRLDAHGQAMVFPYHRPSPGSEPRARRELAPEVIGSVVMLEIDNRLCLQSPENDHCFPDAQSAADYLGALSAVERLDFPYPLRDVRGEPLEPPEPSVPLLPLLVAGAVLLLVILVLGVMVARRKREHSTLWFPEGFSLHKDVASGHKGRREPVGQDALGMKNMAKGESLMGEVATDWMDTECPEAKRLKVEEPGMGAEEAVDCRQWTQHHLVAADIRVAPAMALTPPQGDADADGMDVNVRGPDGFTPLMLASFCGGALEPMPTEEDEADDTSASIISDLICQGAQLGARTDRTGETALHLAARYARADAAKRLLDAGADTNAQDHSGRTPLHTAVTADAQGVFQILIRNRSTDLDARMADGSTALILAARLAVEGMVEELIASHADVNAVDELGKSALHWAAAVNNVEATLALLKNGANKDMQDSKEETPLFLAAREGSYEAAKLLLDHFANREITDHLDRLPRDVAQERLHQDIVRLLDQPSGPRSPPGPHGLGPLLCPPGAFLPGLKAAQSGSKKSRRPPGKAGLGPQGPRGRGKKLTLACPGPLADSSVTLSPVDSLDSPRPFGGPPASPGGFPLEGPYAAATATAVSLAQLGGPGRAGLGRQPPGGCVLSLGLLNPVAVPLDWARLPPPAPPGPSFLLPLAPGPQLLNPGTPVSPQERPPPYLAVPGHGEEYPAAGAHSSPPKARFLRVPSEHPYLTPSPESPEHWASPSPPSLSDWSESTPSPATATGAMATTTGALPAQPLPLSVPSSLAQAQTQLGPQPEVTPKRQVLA
Sequence of Torsin-1A-interacting protein 2 (Homo sapiens) (Q8NFQ8 whole entry, looked up): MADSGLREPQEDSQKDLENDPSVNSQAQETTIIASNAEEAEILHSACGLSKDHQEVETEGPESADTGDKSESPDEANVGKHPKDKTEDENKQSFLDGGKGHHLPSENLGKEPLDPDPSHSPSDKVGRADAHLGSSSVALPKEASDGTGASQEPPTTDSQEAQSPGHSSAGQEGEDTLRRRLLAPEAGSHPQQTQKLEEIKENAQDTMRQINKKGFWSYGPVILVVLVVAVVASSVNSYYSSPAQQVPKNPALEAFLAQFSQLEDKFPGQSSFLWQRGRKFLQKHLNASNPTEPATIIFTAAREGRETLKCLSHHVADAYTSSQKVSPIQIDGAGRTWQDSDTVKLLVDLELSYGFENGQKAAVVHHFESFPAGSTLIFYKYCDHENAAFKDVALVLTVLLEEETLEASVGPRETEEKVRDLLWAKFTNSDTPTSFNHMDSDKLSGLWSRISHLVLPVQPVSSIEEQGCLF

Structure (SMILES) | composite z-score [1] | composite z-score [2] | composite z-score [3] | composite z-score [4] | composite z-score [5] | composite z-score [6] | composite z-score [7] | z-score [8] | composite z-score [9] | composite z-score [10] | composite z-score [11] | z-score [12] | z-score [13] | z-score [14] | composite z-score [15] | z-score [16] | composite z-score [17] | composite z-score [18] | composite z-score [19] | composite z-score [20]
CCCCCN1CC=CC23O[C@@H]4/C=C\CCCOC(=O)C4[C@H]2C(=O)N(CCCCCO)[C@@H]3C1=O (stereo not given in full) | 0.239 | -0.291 | -0.103 | -0.501 | -0.581 | -0.315 | -0.786 | -0.225 (inactive) | -0.841 | -0.164 | -0.409 | -0.557 (inactive) | -0.383 (inactive) | -1.39 (inactive) | -2.15 | 1.62 (inactive) | -0.159 | -0.636 | -0.0581 | -0.175
COc1ccc(CCNC(=O)[C@@H]2c3ccccc3C(=O)N(Cc3cc(F)cc(C(F)(F)F)c3)[C@H]2c2ccc(CO)cc2)cc1 | 1.65 | 0.705 | 0.272 | 0.235 | 0.158 | 1.17 | 0.975 | -1.36 (inactive) | 2.49 | -0.251 | 1.54 | -0.0253 (inactive) | -0.131 (inactive) | 0.142 (inactive) | 2.21 | 1.02 (inactive) | 0.159 | 0.415 | 0.195 | 0.179
C[C@H]1C2[C@H](Cc3ccccc3)NC(=O)[C@]23C(=O)N[C@@H](Cc2ccccc2)C(=O)N2CCC[C@H]2C(=O)NC/C=C/CC/C=C/C3[C@@H]2O[C@]12C (stereo not given in full) | 0.0522 | 0.483 | -0.129 | 0.75 | 0.237 | 0.0519 | 1.03 | 1.28 (inactive) | 0.101 | -0.0618 | 1.05 | -0.501 (inactive) | -0.36 (inactive) | -0.441 (inactive) | 1.7 | -0.269 (inactive) | -0.0666 | 0.79 | 0.977 | -0.135
CN(C)CCCCCCNC(=O)[C@@H]1C[C@@H]2C(=O)N[C@@H](CCCC[N+](C)(C)C)C(=O)N2[C@@H]1c1cccc(OCCO)c1 | 0.516 | 0.869 | -0.0707 | -0.431 | -0.558 | -0.538 | 0.801 | 3.98 (inactive) | -0.516 | -0.333 | -0.357 | -3.6 (inactive) | -1 (inactive) | -1.17 (inactive) | 2.79 | 0.797 (inactive) | 0.141 | -0.349 | 0.363 | -0.108
C=CCNC(=O)[C@@H]1[C@H]2C(=O)O[C@H](c3ccccc3)[C@H](c3ccccc3)N2[C@H](c2ccc(OCCO)cc2)[C@@]12C(=O)N(C(=O)OCCOC)c1ccccc12 | -0.156 | 1.08 | 0.0021 | 0.591 | 0.964 | 1.05 | 1.25 | 0.0023 (inactive) | 0.954 | 0.0053 | 1.53 | 2.46 (inactive) | 1.67 (inactive) | 5.18 (inactive) | 2.92 | 0.246 (inactive) | -0.0267 | 1.04 | 1.06 | 0.0413
